# Screens (PubChem BioAssay)
# A selection: hits, their analogues and other compounds. The true share with any hit is near 12%.
# Pf growth 96h: Primary qHTS for delayed death inhibitors of the malarial parasite plastid, 96 hour incubation | Potency, µM (highest dose often 28.7 µM), for inactives: at the highest dose activity change, negative = inhibition, most hits filed as inhibitors | AID 504834, 2011 | actives 6.9% (n = 320,000) | P. falciparum luciferase reporter growth, 96 h; note: % is set by controls: 0 for no effect and ±100 for the full control effect
#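 P. falciparum expressing integrated firefly luciferase, in erythrocytes at 2% hematocrit, 0.05% parasitemia, incubated with compounds 96 h at 37 C, 5% CO2. Growth inhibition read as loss of luminescence; two-generation exposure targets delayed-death apicoplast inhibitors.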
# Pf growth 48h: Primary qHTS for delayed death inhibitors of the malarial parasite plastid, 48 hour incubation. P. falciparum luciferase growth in erythrocytes, 48 h. Potency, µM (top dose mostly 28.7 µM), for inactives: top-dose activity change, negative = inhibition, most hits filed as inhibitors. actives 5.9% (n = 310,000). AID 504832, 2011; note: % is set by controls: 0 for no effect and ±100 for the full control effect
#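 Here the parasites carry a stable luciferase gene and grow inside erythrocytes in Albumax-based RPMI medium with compound for one erythrocytic cycle. Activity is scored as loss of luminescent signal.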
# SARS PLpro yeast: qHTS of Yeast-based Assay for SARS-CoV PLP. actives 0.19% (n = 330,000). Potency, µM (series often up to 32.9 µM), for inactives: top-dose activity, positive = growth rescue, usual class: activators. S. cerevisiae expressing SARS-CoV PLpro, growth rescue; calls by dose curve; note: 0% is about no effect; nearly all actives have a fitted effect of over 55% in size
# HCV inhibitor: qHTS Assay for Inhibitors of Hepatitis C Virus (HCV) | Huh7.5.1 HCVcc-Cre infection, luciferase reporter, 44 h | Potency, µM (doses to about 41.8 µM), inactives show top-dose activity change, negative = inhibition, actives largely listed as inhibitors | actives 3.4% (n = 340,000) | AID 651820, 2012; note: % is set by controls: 0 for no effect and ±100 for the full control effect
#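 Infectious HCV cell culture screen: compound-treated cells (1,000/well, pre-plated 4 h) are infected with HCVcc-Cre at roughly 0.5 moi and grown 44 h. Infection is quantified by luciferase signal after 15 min substrate incubation at room temperature.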
# AMA1-RON2 inh: qHTS for Inhibitors of AMA1-RON; Towards Development of Antimalarial Drug Lead: Primary Screen; Potency, µM (series often up to 58.2 µM), inactives show top-dose activity change, negative = inhibition, most hits filed as inhibitors; AlphaScreen AMA1-biotinylated RON2 peptide binding; actives 0.2% (n = 360,000); Plasmodium falciparum AMA1 (3D7) - RON2 peptide interaction; AID 720542, 2013;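 note: 0% = vehicle wells and -100% = peptide control; nearly all actives have a fitted effect of over 45% in size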
#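 AMA1 (3D7) with his tag at 25 nM final met compounds first, then biotinylated RON2 peptide at 25 nM; detection used donor plus acceptor beads, 10 µg/mL apiece, read by AlphaScreen after 30 min at room temperature.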
# NS1 function inh: qHTS Assay for Inhibitors of Influenza NS1 Protein Function; actives 0.4% (n = 270,000); Potency, µM (top dose mostly 46.1 µM), for inactives: at the top dose activity, positive = more growth; calls by dose curve; note: actives are rising curves; nearly all actives have a fitted effect of over 50% in size
#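 A cell-based growth assay was used: compounds that relieve NS1-induced slow growth of budding yeast raise OD600. Assay medium was yeast nitrogen base with ammonium sulphate and -URA supplement, pH 6.0, with 2% galactose.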
# Starred values were filed as active, the others as inactive; ? = inconclusive; . = no result shown; ! = repeats disagree; [ ] = another dose, or the depositor's remark. Unless noted, calls come from the whole dose curve; as a rule, active = well fitted curve in the direction sought with a large enough effect; inconclusive = small, poorly fitted or top-dose-only effect, or another doubt; inactive = no such curve, though single readings can be large; an effect the other way counts as inactive or inconclusive. Potency is the fitted concentration of half-maximal effect.
SMILES,Pf growth 96h,Pf growth 48h,SARS PLpro yeast,HCV inhibitor,AMA1-RON2 inh,NS1 function inh
COc1ccc(N/N=C(/C)c2cnnc(-c3ccccc3)n2)cc1,0.37µM*,?,-27%,-6%,6%,-19%
CCOC(=O)[C@H]1[C@H]2COc3ccc(OC)cc3[C@@H]2N2C(=O)CN(Cc3ccccc3)C(=O)[C@@]12C,?,10µM*,9%,3%,7%,.
Cc1ccnc(NC(=O)c2cccc(S(=O)(=O)N3CCN(c4ccccc4)CC3)c2)c1,-70%,17%,-6%,?,-5%,.
COc1ccc(C(C)=O)cc1COC(=O)c1c(C)noc1C,-25%,.,-1%,10µM*,3%,-16%
O=C(Cn1cc(Cl)ccc1=O)c1ccc(Cl)cc1,46%,3%,4%,-15%,-9%,-1%
CCc1nc2ccc(C(=O)NCc3ccccc3OC)cn2c1N(C)Cc1ccc(N(C)C)cc1,.,.,.,.,14µM*,.
COc1ccc(/C=C(\C#N)C(=O)OCC(=O)NCc2ccco2)cc1,?,-22%,0%,22%,-14%,3%
CCOC(=O)N(C)c1c(CC)nc2c(OCc3ccc(S(C)(=O)=O)cc3)cccn12,.,.,.,.,2%,.
COc1ccc(CCN(C)C(=O)c2cc(S(=O)(=O)N3CCCCC3)ccc2Cl)cc1OC,?,13µM*,3%,?,59%,.
Cn1nc(C(=O)N2CCN(C(c3ccccc3)c3ccccc3)CC2)c2ccccc2c1=O,12µM*,4.7µM*,-1%,?,0%,-8%
COc1cc(/C=N/Nc2nc3ccccc3s2)cc([N+](=O)[O-])c1O,-1%,-1%,1%,-1%,-18%,2%
CC1(C)C(=O)OC(c2cccs2)C(C)(C)C1=O (stereo unspecified),1.9µM*,3%,-6%,27%,1%,?
C[C@@H]1C[C@H]2[C@@H]3C[C@H](F)C4=CC(=O)C=C[C@]4(C)[C@@]3(Cl)[C@@H](O)C[C@]2(C)[C@H]1C(=O)COC(=O)C(C)(C)C,1%,1µM*,.,13%,-5%,.
CCCc1cc(=O)oc2cc3oc(C)c(C)c3cc12,.,39%,11%,22µM*,-5%,-9%
COc1ccc(S(=O)(=O)NCc2ccc(C(=O)N3CCN(Cc4ccccc4)CC3)cc2)cc1,29%,-2%,-3%,32µM*,0%,-27%
Cc1ccc(-c2nnc(Nc3ccc4c(c3)OCO4)c3ccccc23)cc1S(N)(=O)=O,2.9µM*,?,21%,?,?,17%
c1ccc(-c2noc(CN3CCN(c4cnccn4)CC3)n2)cc1,1%,-16%,-3%,-7%,10%,-8%
COc1cc(CN2CC(=O)N(c3ccc(C)c(C)c3)C2=S)cc(OC)c1OC,13%,1µM*,-6%,?,-8%,12%
Cc1cc(OC(=O)Nc2ccccc2)ccc1Cl,.,.,.,.,-1%,.
COc1ccc(CCCc2nnc(SCC(=O)Nc3nc(C)cs3)n2C)cc1,.,10µM*,1%,-3%,-8%,3%
CC(C)n1cnc2c(NCc3ccccc3)cc(Cc3ccc(F)cc3)cc21,6.6µM*,10µM*,2%,?,?,.
COc1ccc(N2CCN(C(=O)C3CCCN(S(=O)(=O)c4ccc5c(c4)oc(=O)n5C)C3)CC2)cc1 (stereo unspecified),?,12µM*,-1%,-3%,2%,-3%
O=C(O)COc1ccccc1/C=N/NC(=O)COc1ccc(-c2ccccc2)cc1,11%,94%,-5%,9%,2%,16%
NC(Cc1ccc(C(F)(F)F)cc1)c1csc(Nc2cc(Oc3ccccc3)ncn2)n1 (stereo unspecified),.,.,.,.,91%,.
CCCCNC(=O)CSc1nc2ccccc2c(=O)n1C1CCCC1,56%,13µM*,-5%,?,11%,-11%
SMILES,Pf growth 96h,Pf growth 48h,SARS PLpro yeast,HCV inhibitor,AMA1-RON2 inh,NS1 function inh
COc1cc(S(=O)(=O)N2CCOCC2)ccc1NC(=O)COC(=O)c1cc(OC)c(OC)c(OC)c1,.,.,1%,-27%,-14%,.
CC(OC(=O)c1cccc(-n2cnnn2)c1)c1nc2ccccc2c(=O)[nH]1 (stereo unspecified),?,?,-9%,-8%,5%,.
NC(=O)N/N=C/c1sc(N2CCCCC2)nc1-c1cccs1,.,.,.,?,4%,.
CCOC(=O)C(=CNc1ccc(Oc2cncc(Cl)c2)nc1)C(=O)OCC,-1%,-7%,3%,?,-8%,-5%
CCCCn1c(C)cc2c(c1=O)C1O[C@](c3ccsc3)(Cc3cc(OC)c(OC)cc31)O2,?,?,1%[6.58 µM],.,.,17%
Cc1ccc(NC(=O)CN(c2ccc(Cl)cc2)S(=O)(=O)c2cc([N+](=O)[O-])ccc2Cl)c(C)c1,?,?,0%,?,-17%,6%
Cc1cc(N2C(=O)C(O)=C(C(=O)c3cc4ccccc4o3)C2c2ccc(OC(C)C)cc2)no1 (stereo unspecified),?,?,-4%,0%,21%,12%
CCCc1cc(=O)oc2cc(C)c3c(C)coc3c12,-11%,14%,0%,10µM*,-3%,?
COCCNC(=O)C(=O)Nc1ccc2c(c1)N(S(=O)(=O)c1cccs1)CCC2,?,-11%,3%,?,4%,.
Oc1c(Cl)cc(Cl)cc1CNc1nc2ccccc2[nH]1,?,0%,-5%,1%,19%,-39%
CCOC(=O)c1c(C)[nH]c(C(=O)OCC(=O)N2c3ccccc3CC2C)c1C (stereo unspecified),?,?,-9%,10µM*,11%,-20%
CC(=O)c1cccc(NC(=O)Cn2cnc(S(=O)(=O)N3CCc4ccccc43)c2)c1,?,-4%,7%,?,-2%,5%
Cc1ccc(S(=O)(=O)N2CCN(c3nc(C(C)C)c4c(c3C#N)CC(C)(C)OC4)CC2)cc1,100%,.,12%,7.1µM*,2%,4%
CC(=O)n1cc([C@@H]2C=C(C(=O)N3CCN(Cc4ccccc4)CC3)O[C@H](OCc3ccc(CO)cc3)C2)c2ccccc21,3.3µM*,0.93µM*,0%,?,-16%,-2%
Nc1cc(S(=O)(=O)N2CCCCC2)ccc1Oc1ccc(Cl)cc1,16%,8%,-10%,?,2%,.
O=C(NC1CCCCC1)c1c(O)nc2sccn2c1=O,10µM*,10µM*,-21%,22%,23%,.
Cc1ccc2nc(SCC(=O)N(CC(C)C)c3c(N)n(Cc4ccccc4)c(=O)[nH]c3=O)[nH]c2c1,-14%,-3%,0%,8%,-11%,-1%
C/C(=N\NC(=O)c1cccnc1)c1ccc(OC2OCCOC2Oc2ccc(/C(C)=N/NC(=O)c3cccnc3)cc2)cc1 (stereo unspecified),12%,-25%,4%,?,6%,.
Cc1ccc(C(=O)NCCn2c(N)c(C#N)c3nc4ccccc4nc32)cc1,?,?,22%,7%,-9%,-1%
